# From the supplement of paper PMC10849652
# The full data set covers some 7,900 targets. This sample favours those with a hit. About 0.6% of all pairs of compound and target were hits. A number with no mark means an inactive call.
# Key:
# Assay in all cases: log2 fold change, soluble protein after heating vs DMSO (PISA); higher = thermal stabilisation; K562 cells, 10 uM, 30 min; active = over 0.2 and 3.5 SD of the protein, either way, in both replicates (recomputed)
# [1] = compound: COC1=CC=C(C=C1)CN2C=CC3=C2C=C(C=C3)C(=O)NO
# Procedure, shortened: (§1)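 Thermal stability values are relative to control samples and come from duplicates. They are expressed as log2 fold changes. For measurement, K562 cells (2×10^6 cells/mL) received 10 μM compound for 30 min, and aliquots were heated for 3 min over 48°C-58°C, pooled, and extracted at 4°C in PBS with 0.5% NP-40. Soluble protein, the supernatant after 21,000xg for 90 min, was quantified by TMTpro 16plex LC-MS/MS with equalised channel sums.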
# alisertib = compound: COc1cc(Nc2ncc3c(n2)-c2ccc(Cl)cc2C(c2c(F)cccc2OC)=NC3)ccc1C(=O)O [alisertib]
# Procedure, shortened: as §1
# [2] = compound: COc1cccc2cc(-c3nc([C@H]4CC[C@H](C(=O)O)CC4)n4ncnc(N)c34)[nH]c12
# Procedure, shortened: as §1
# crizotinib = compound: C[C@@H](Oc1cc(-c2cnn(C3CCNCC3)c2)cnc1N)c1c(Cl)ccc(F)c1Cl [crizotinib]
# Procedure, shortened: as §1
# doramapimod = compound: Cc1ccc(-n2nc(C(C)(C)C)cc2NC(=O)Nc2ccc(OCCN3CCOCC3)c3ccccc23)cc1 [doramapimod]
# Procedure, shortened: as §1
# ispinesib = compound: Cc1ccc(C(=O)N(CCCN)[C@@H](c2nc3cc(Cl)ccc3c(=O)n2Cc2ccccc2)C(C)C)cc1 [ispinesib]
# Procedure, shortened: as §1
# zotarolimus = compound: CO[C@H]1C[C@@H]2CC[C@@H](C)[C@@](O)(O2)C(=O)C(=O)N2CCCC[C@H]2C(=O)O[C@H]([C@H](C)C[C@@H]2CC[C@H](n3cnnn3)[C@H](OC)C2)CC(=O)[C@H](C)/C=C(\C)[C@@H](O)[C@@H](OC)C(=O)[C@H](C)C[C@H](C)/C=C/C=C/C=C/1C [zotarolimus]
# Procedure, shortened: as §1
# idasanutlin = compound: COc1cc(C(=O)O)ccc1NC(=O)[C@@H]1N[C@@H](CC(C)(C)C)[C@](C#N)(c2ccc(Cl)cc2F)[C@H]1c1cccc(Cl)c1F [idasanutlin]
# Procedure, shortened: as §1
# [3] = compound: COc1cc2nc(-c3cc(F)ccc3O)nc(N[C@@H]3CNC[C@H]3C(C)(C)O)c2cc1OC
# Procedure, shortened: as §1
# gefitinib = compound: COc1cc2ncnc(Nc3ccc(F)c(Cl)c3)c2cc1OCCCN1CCOCC1 [gefitinib]
# Procedure, shortened: as §1
# lapatinib = compound: CS(=O)(=O)CCNCc1ccc(-c2ccc3ncnc(Nc4ccc(OCc5cccc(F)c5)c(Cl)c4)c3c2)o1 [lapatinib]
# Procedure, shortened: as §1
# pictilisib = compound: CS(=O)(=O)N1CCN(Cc2cc3nc(-c4cccc5[nH]ncc45)nc(N4CCOCC4)c3s2)CC1 [pictilisib]
# Procedure, shortened: as §1
# [4] = compound: C[C@H](C1=CC=C(C=C1)C(=O)NC2=C3C=CNC3=NC=C2)N
# Procedure, shortened: as §1
# gandotinib = compound: Cc1cc(Nc2cc(CN3CCOCC3)c3nc(C)c(Cc4ccc(Cl)cc4F)n3n2)n[nH]1 [gandotinib]
# Procedure, shortened: as §1
# tozasertib = compound: Cc1cc(Nc2cc(N3CCN(C)CC3)nc(Sc3ccc(NC(=O)C4CC4)cc3)n2)n[nH]1 [tozasertib]
# Procedure, shortened: as §1
# duvelisib = compound: C[C@H](Nc1ncnc2nc[nH]c12)c1cc2cccc(Cl)c2c(=O)n1-c1ccccc1 [duvelisib]
# Procedure, shortened: as §1
# [5] = compound: Cc1cc(SCc2sc(-c3ccc(C(F)(F)F)cc3)nc2C)ccc1OCC(=O)O
# Procedure, shortened: as §1
# [6] = compound: C[C@@H]1COCCN1C2=NC(=NC(=C2)C3(CC3)S(=O)(=O)C)C4=C5C=CNC5=CC=C4
# Procedure, shortened: as §1
# filanesib = compound: CON(C)C(=O)N1N=C(c2cc(F)ccc2F)S[C@@]1(CCCN)c1ccccc1 [filanesib]
# Procedure, shortened: as §1
# [7] = compound: CS(=O)(=O)c1ccc(-c2cnc(N)c(C(=O)Nc3ccccc3)n2)cc1
# Procedure, shortened: as §1
# Sequence of UniProt Q68D20 (Q68D20 whole entry, looked up): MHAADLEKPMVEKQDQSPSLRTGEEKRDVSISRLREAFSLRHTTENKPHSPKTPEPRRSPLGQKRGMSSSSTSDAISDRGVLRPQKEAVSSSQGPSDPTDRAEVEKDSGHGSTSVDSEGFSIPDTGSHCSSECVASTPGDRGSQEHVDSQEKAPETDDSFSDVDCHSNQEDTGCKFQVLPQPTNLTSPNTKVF
# Sequence of UniProt Q13362 (Q13362 whole entry, looked up): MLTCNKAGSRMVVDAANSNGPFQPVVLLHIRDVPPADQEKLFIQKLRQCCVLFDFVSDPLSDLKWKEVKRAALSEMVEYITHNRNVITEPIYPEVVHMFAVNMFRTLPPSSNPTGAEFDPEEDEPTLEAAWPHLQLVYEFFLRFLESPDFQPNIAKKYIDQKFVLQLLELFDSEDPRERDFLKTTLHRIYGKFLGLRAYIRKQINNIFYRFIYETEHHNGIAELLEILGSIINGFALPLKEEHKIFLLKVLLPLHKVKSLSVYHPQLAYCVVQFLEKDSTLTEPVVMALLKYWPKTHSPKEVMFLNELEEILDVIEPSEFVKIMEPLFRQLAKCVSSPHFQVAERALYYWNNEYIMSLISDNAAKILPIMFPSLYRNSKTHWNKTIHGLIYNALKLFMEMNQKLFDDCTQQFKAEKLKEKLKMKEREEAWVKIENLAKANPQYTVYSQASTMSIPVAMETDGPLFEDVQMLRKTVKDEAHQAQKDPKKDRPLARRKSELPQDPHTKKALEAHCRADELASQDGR
# Sequence of UniProt Q14442 (Q14442 whole entry, looked up): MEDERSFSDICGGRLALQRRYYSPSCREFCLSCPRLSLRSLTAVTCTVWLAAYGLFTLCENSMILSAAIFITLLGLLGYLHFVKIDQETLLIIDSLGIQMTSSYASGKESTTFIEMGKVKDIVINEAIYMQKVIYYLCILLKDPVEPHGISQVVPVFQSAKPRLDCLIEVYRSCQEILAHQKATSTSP
# Sequence of UniProt Q14671 (Q14671 whole entry, looked up): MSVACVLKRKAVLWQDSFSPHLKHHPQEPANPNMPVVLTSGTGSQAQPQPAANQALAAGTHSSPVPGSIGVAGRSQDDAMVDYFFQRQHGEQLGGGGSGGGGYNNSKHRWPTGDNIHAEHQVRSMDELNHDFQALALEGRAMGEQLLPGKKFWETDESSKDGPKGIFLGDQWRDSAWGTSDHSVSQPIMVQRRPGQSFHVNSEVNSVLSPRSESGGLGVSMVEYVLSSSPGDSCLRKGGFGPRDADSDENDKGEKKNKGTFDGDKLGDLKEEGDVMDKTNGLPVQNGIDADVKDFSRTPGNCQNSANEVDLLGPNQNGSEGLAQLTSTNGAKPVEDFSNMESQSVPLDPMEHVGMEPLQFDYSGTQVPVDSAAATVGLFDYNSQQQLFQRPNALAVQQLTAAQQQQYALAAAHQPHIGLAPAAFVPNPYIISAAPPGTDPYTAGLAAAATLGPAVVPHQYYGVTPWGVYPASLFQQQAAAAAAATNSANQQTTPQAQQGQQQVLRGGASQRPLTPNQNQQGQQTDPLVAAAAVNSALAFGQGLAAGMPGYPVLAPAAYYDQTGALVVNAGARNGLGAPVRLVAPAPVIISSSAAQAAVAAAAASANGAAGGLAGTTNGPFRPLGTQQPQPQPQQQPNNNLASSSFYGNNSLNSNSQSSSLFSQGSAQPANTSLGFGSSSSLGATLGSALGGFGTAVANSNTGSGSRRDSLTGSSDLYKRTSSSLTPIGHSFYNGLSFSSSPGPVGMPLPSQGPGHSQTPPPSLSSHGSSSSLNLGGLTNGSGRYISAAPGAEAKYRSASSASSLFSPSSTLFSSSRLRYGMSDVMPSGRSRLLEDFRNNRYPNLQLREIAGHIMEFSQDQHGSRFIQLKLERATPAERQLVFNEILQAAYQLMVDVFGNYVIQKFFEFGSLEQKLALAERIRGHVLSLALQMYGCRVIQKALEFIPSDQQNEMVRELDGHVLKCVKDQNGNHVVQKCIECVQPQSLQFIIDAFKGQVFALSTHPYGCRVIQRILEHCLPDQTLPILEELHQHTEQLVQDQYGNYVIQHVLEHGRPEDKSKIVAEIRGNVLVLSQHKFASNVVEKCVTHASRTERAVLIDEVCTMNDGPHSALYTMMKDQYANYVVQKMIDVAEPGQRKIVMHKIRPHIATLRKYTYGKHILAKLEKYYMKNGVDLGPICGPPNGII
# Sequence of UniProt P27815 (P27815 whole entry, looked up): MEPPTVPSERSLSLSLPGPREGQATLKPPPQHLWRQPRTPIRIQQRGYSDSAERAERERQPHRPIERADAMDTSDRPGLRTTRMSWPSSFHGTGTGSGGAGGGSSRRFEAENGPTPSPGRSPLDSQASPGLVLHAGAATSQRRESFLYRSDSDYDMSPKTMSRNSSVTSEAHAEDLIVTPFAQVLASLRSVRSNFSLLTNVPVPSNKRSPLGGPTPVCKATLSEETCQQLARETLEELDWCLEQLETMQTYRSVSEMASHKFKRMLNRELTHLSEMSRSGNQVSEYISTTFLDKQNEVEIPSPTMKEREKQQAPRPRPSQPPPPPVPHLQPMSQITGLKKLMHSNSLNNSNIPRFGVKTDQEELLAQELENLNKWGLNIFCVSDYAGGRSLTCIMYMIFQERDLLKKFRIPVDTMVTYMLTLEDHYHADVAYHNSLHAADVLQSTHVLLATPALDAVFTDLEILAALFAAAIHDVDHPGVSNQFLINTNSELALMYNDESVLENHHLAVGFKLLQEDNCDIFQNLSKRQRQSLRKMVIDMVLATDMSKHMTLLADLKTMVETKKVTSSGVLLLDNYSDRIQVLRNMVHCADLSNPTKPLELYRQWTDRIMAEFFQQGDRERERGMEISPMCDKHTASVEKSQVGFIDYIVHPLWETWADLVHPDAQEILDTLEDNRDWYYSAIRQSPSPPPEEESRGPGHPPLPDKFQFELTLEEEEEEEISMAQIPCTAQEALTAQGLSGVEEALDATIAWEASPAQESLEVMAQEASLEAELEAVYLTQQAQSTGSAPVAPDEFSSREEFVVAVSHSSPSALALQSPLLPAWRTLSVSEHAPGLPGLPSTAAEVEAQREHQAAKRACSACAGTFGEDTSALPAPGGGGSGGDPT
# Sequence of UniProt Q9P1Y6 (Q9P1Y6 whole entry, looked up): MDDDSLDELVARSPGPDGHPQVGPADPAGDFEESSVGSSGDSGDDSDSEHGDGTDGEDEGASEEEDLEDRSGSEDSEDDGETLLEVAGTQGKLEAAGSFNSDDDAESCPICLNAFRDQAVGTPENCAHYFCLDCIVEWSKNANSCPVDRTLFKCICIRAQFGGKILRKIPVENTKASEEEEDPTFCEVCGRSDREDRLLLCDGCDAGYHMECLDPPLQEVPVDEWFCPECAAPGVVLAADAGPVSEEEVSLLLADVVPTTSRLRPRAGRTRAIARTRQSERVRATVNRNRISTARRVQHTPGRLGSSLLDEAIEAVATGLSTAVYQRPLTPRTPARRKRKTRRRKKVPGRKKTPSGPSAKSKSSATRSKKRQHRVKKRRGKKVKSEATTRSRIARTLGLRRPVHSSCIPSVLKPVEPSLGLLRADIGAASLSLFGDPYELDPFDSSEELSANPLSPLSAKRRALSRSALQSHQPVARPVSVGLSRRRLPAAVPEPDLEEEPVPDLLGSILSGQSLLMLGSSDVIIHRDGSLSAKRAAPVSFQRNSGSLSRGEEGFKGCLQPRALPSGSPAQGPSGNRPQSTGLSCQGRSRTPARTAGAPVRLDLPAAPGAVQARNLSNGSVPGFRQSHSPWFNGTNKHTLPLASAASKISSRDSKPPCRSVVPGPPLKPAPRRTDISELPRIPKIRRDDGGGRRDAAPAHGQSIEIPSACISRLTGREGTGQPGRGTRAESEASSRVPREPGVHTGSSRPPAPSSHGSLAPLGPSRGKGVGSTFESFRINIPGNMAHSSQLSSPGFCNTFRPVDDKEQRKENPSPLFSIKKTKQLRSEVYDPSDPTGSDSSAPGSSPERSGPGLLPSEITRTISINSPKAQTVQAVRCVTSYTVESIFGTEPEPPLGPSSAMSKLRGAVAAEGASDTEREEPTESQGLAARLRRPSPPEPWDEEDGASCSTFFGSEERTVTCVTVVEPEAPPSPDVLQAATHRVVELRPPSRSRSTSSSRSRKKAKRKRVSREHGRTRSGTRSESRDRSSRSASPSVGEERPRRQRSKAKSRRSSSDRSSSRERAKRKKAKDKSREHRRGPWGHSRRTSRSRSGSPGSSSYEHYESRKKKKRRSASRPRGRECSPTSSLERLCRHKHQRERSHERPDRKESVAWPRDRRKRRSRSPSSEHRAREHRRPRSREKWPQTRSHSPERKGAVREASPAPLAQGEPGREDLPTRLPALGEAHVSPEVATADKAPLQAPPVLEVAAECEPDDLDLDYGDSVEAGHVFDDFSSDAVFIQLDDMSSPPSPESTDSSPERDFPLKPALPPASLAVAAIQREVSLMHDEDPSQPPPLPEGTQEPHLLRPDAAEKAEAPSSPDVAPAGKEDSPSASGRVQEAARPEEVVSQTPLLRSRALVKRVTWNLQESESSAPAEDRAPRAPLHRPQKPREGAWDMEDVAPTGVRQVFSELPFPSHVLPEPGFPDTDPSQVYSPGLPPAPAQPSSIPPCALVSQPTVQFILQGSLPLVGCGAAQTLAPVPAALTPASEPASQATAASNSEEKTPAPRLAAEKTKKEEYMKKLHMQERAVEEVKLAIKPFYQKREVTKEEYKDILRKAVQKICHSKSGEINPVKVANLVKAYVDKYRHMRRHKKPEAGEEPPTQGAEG
# Sequence of UniProt Q9NUJ7 (Q9NUJ7 whole entry, looked up): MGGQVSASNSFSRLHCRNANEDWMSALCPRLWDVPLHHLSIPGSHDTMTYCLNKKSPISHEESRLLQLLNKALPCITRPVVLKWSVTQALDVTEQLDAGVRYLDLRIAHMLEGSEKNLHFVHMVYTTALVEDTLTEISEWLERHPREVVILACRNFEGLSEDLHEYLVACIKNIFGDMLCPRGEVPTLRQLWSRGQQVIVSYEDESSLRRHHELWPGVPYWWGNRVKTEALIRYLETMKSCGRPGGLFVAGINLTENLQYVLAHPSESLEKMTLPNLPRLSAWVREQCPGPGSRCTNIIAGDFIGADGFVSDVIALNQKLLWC
target,measurement,setting,value
PPP2R5C isoform 2 (UniProt Q13362),log2 fold change,[1],0.159
same,log2 fold change,alisertib,0.005
same,log2 fold change,[2],-0.009
same,log2 fold change,crizotinib,0.243
same,log2 fold change,doramapimod,0.052
same,log2 fold change,ispinesib,0.023
PRR14L (UniProt Q5THK1),log2 fold change,zotarolimus,-0.083
same,log2 fold change,idasanutlin,0
same,log2 fold change,[3],0.069
same,log2 fold change,gefitinib,-0.065
same,log2 fold change,lapatinib,0.1
same,log2 fold change,pictilisib,0.103
same,log2 fold change,[4],-0.072
same,log2 fold change,gandotinib,-0.084
same,log2 fold change,tozasertib,-0.247
PUM1 (UniProt Q14671),log2 fold change,[1],-0.029
same,log2 fold change,zotarolimus,-0.076
same,log2 fold change,idasanutlin,0.037
same,log2 fold change,pictilisib,0.032
same,log2 fold change,crizotinib,-0.079
same,log2 fold change,[4],-0.362
same,log2 fold change,duvelisib,-0.187
same,log2 fold change,gandotinib,0.207
same,log2 fold change,tozasertib,0.019
same,log2 fold change,[5],0.203
same,log2 fold change,doramapimod,0.041
PIGH (UniProt Q14442),log2 fold change,[1],-0.029
same,log2 fold change,zotarolimus,0.031
same,log2 fold change,idasanutlin,-0.127
same,log2 fold change,alisertib,0.003
same,log2 fold change,[3],-0.019
same,log2 fold change,[2],0.038
same,log2 fold change,lapatinib,-0.009
same,log2 fold change,pictilisib,0.04
same,log2 fold change,crizotinib,-0.037
same,log2 fold change,[6],-0.012
same,log2 fold change,[4],-0.179
same,log2 fold change,duvelisib,-0.034
same,log2 fold change,gandotinib,0.036
same,log2 fold change,tozasertib,0
same,log2 fold change,[5],0.04
same,log2 fold change,doramapimod,-0.062
same,log2 fold change,ispinesib,0.033
PTPA (UniProt A6PVN8),log2 fold change,filanesib,0.019
same,log2 fold change,zotarolimus,-0.143
same,log2 fold change,idasanutlin,0.09
same,log2 fold change,alisertib,-0.383
same,log2 fold change,[3],-0.085
same,log2 fold change,gefitinib,0.021
same,log2 fold change,[2],0.297
same,log2 fold change,lapatinib,0.043
same,log2 fold change,pictilisib,0.035
same,log2 fold change,[7],-0.116
same,log2 fold change,[6],0.083
same,log2 fold change,[4],0.1
same,log2 fold change,duvelisib,-0.002
same,log2 fold change,gandotinib,-0.048
same,log2 fold change,tozasertib,-0.069
same,log2 fold change,[5],-0.203
same,log2 fold change,ispinesib,-0.04
PSMD8 (UniProt K7EK21),log2 fold change,zotarolimus,-0.174
same,log2 fold change,[4],0.485
PEX5 isoform 4 (UniProt P50542),log2 fold change,filanesib,0.064
same,log2 fold change,zotarolimus,-0.048
same,log2 fold change,idasanutlin,-0.15
same,log2 fold change,[7],-0.091
same,log2 fold change,[6],-0.016
same,log2 fold change,[4],0.15
same,log2 fold change,duvelisib,-0.379
same,log2 fold change,tozasertib,-0.013
same,log2 fold change,[5],-0.047
same,log2 fold change,ispinesib,-0.078
PLCXD1 (UniProt Q9NUJ7),log2 fold change,ispinesib,-0.145
PMS2CL (UniProt Q68D20),log2 fold change,alisertib,-0.254
same,log2 fold change,gefitinib,0.033
same,log2 fold change,[2],-0.099
same,log2 fold change,[6],-0.091
same,log2 fold change,ispinesib,0.105
PAN2 (UniProt Q504Q3),log2 fold change,gefitinib,0.013
same,log2 fold change,duvelisib,-0.032
same,log2 fold change,[5],0.299
POLB (UniProt P06746),log2 fold change,filanesib,-0.155
same,log2 fold change,zotarolimus,0.215
same,log2 fold change,[3],0.037
same,log2 fold change,gefitinib,0.199
same,log2 fold change,lapatinib,-0.006
same,log2 fold change,pictilisib,-0.022
same,log2 fold change,[7],-0.078
same,log2 fold change,[6],-0.003
same,log2 fold change,[4],0.036
same,log2 fold change,duvelisib,-0.178
same,log2 fold change,gandotinib,0.081
same,log2 fold change,tozasertib,0.077
same,log2 fold change,[5],-0.045
same,log2 fold change,ispinesib,-0.1
PHRF1 (UniProt Q9P1Y6),log2 fold change,alisertib,-0.001
same,log2 fold change,[3],0.049
same,log2 fold change,[2],-0.121
same,log2 fold change,lapatinib,0.194
same,log2 fold change,ispinesib,-0.296
POLR2E (UniProt P19388),log2 fold change,[1],0.095
same,log2 fold change,zotarolimus,-0.065
same,log2 fold change,idasanutlin,-0.061
same,log2 fold change,alisertib,-0.21
same,log2 fold change,[3],0.291 (active)
same,log2 fold change,gefitinib,0.007
same,log2 fold change,[2],0.029
same,log2 fold change,lapatinib,-0.013
same,log2 fold change,pictilisib,0.063
same,log2 fold change,crizotinib,0.112
same,log2 fold change,[6],-0.027
same,log2 fold change,[4],0.14
same,log2 fold change,duvelisib,-0.001
same,log2 fold change,gandotinib,0.157
same,log2 fold change,tozasertib,0.02
same,log2 fold change,[5],0.089
same,log2 fold change,doramapimod,-0.078
same,log2 fold change,ispinesib,-0.058
PDE4A (UniProt P27815),log2 fold change,[1],-0.442
same,log2 fold change,zotarolimus,0.07
same,log2 fold change,idasanutlin,0.098
same,log2 fold change,[3],0.112
same,log2 fold change,lapatinib,-0.016
same,log2 fold change,crizotinib,0.055
same,log2 fold change,[6],-0.102
same,log2 fold change,[4],-0.171
same,log2 fold change,tozasertib,0.027
same,log2 fold change,doramapimod,0.065
same,log2 fold change,ispinesib,-0.098
